Where “and” joins values, the source holds several entries; their conditions need not be identical. Equal entries are not always repeated. The whole screen tested about 5,500 compounds, of which about 2,000 (36%) were called active. About 18% were inconclusive and are not listed. No stated cut-off is given here; in the data, active means normalized growth mostly below about 0.91 (no sharp cut-off); inconclusive means no clear call, values can overlap the other calls; inactive means mostly above about 0.92. The list shows a part of the results.
Assay: chemical genetic growth profiling, strain panel (AID 1159580);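 further: tested at 20 µM; growth read once vehicle control cultures reached saturation at 30 °C; 1 = growth at the plate median or of vehicle wells; lower values mean less growth of the strain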
Details: S. cerevisiae deletion strains, growth OD

Measured: normalized growth

COC(=O)C1=CCCN(C)C1
inactive: locus YAL013W, strain DEP1, hits give low values 1 and 1.01 | locus YAL021C, strain ccr4, hits give low values 1.03 | locus YAL026C, strain drs2, hits give low values 1.02 | locus YAL030W, strain snc1, hits give low values 1 | locus YAL040C, strain CLN3, hits give low values 0.997 | locus YBL061C, strain skt5, hits give low values 1.02 | locus YBR009C, strain hhf1, hits give low values 0.986 | locus YBR021W, strain FUR4, hits give low values 1 | locus YBR023C, strain chs3, hits give low values 1.02 | locus YBR171W, strain sec66, hits give low values 1.02 | locus YBR229C, strain ROT2, hits give low values 0.954 | locus YBR231C, strain swc5, hits give low values 0.999 | locus YBR279W, strain paf1, hits give low values 1.02 | locus YCL011C, strain gbp2, hits give low values 1.01 | locus YCL016C, strain dcc1, hits give low values 1.02 | locus YCL029C, strain bik1, hits give low values 0.983 | locus YCL069W, strain vba3, hits give low values 0.988 | locus YCR088W, strain abp1, hits give low values 1.01 | locus YDL005C, strain med2, hits give low values 0.998 | locus YDL035C, strain GPR1, hits give low values 0.993 | locus YDL040C, strain nat1, hits give low values 0.993 | locus YDL074C, strain BRE1, hits give low values 0.99 | locus YDL101C, strain DUN1, hits give low values 0.976 | locus YDL134C, strain PPH21, hits give low values 0.969 | locus YDL185W, strain tfp1, hits give low values 0.992 | locus YDL192W, strain arf1, hits give low values 0.983 | locus YDR001C, strain nth1, hits give low values 1 | locus YDR069C, strain doa4, hits give low values 0.993 | locus YDR101C, strain arx1, hits give low values 0.989 | locus YDR137W, strain rgp1, hits give low values 1.02 | locus YDR150W, strain NUM1, hits give low values 0.973 and 1.01 | locus YDR159W, strain sac3, hits give low values 0.94 | locus YDR162C, strain NBP2, hits give low values 0.991 | locus YDR195W, strain ref2 0.956 | locus YDR297W, strain sur2, hits give low values 1 | locus YDR318W, strain mcm21, hits give low values 0.99 | locus YDR334W, strain swr1, hits give low values 1 | locus YDR335W, strain msn5, hits give low values 1.02 | locus YDR388W, hits give low values 0.994 | locus YDR392W, strain spt3, hits give low values 0.977 | locus YDR502C, strain sam2, hits give low values 1 | locus YEL003W, strain gim4, hits give low values 0.997 | locus YEL037C, strain rad23, hits give low values 1.02 | locus YEL061C, strain CIN8 (second series), hits give low values 0.988 | locus YEL061C, strain CIN8, hits give low values 0.991 | locus YER002W, strain NOP16, hits give low values 0.986 | locus YER015W, strain faa2, hits give low values 1 | locus YER016W, strain bim1, hits give low values 1.02 | locus YER110C, hits give low values 0.969 | locus YER111C, strain swi4, hits give low values 1.01 | locus YER155C, strain BEM2 (second series), hits give low values 0.984 | locus YER155C, strain BEM2, hits give low values 1.02 | locus YER167W, strain BCK2, hits give low values 0.995 | locus YFR010W, strain ubp6, hits give low values 0.984 | locus YGL078C, strain dbp3, hits give low values 0.988 | locus YGL086W, strain mad1, hits give low values 0.994 | locus YGL167C, strain pmr1, hits give low values 1.01 | locus YGL173C, strain kem1, hits give low values 0.976 | locus YGL227W, strain vid30, hits give low values 0.998 | locus YGL240W, strain doc1, hits give low values 0.974 | locus YGL248W, strain PDE1, hits give low values 0.978 | locus YGL253W, strain hxk2, hits give low values 1.02 | locus YGR078C, strain PAC10, hits give low values 0.991 | locus YGR135W, strain pre9, hits give low values 0.983 | locus YGR229C, strain SMI1, hits give low values 1 | locus YGR252W, strain gcn5, hits give low values 0.945 | locus YHR013C, strain ard1, hits give low values 1.03 | locus YHR027C, strain rpn1, hits give low values 0.996 | locus YHR030C, strain SLT2, hits give low values 0.986 and 0.989 | locus YHR079C, strain IRE1 (second series), hits give low values 0.994 | locus YHR079C, strain IRE1, hits give low values 1.05 | locus YHR094C, strain hxt1, hits give low values 0.996 | locus YHR129C, strain ARP1, hits give low values 0.993 | locus YHR142W, strain chs7, hits give low values 1.03 | locus YHR200W, strain rpn10, hits give low values 0.989 | locus YIL066C, strain RNR3, hits give low values 0.982 | locus YIL073C, strain SPO22, hits give low values 0.935 | locus YIL125W, strain kgd1, hits give low values 0.995 | locus YIR030C, strain dcg1, hits give low values 0.98 | locus YJL092W, strain hpr5, hits give low values 1.01 | locus YJL095W, strain BCK1 (second series), hits give low values 1.01 | locus YJL095W, strain BCK1, hits give low values 1.02 and 1 | locus YJL115W, strain asf1, hits give low values 1.02 | locus YJL129C, strain trk1, hits give low values 1.04 | locus YJL134W, strain LCB3, hits give low values 0.985 | locus YJL154C, strain vps35, hits give low values 0.996 | locus YJL164C, strain tpk1, hits give low values 0.998 | locus YJL166W, strain qcr8, hits give low values 0.998 | locus YJL168C, strain set2, hits give low values 1 | locus YJL187C, strain SWE1 (second series), hits give low values 0.973 | locus YJR043C, strain POL32, hits give low values 1 | locus YJR066W, strain TOR1, hits give low values 0.968 | locus YJR075W, strain HOC1, hits give low values 0.99 and 1.01 | locus YKL009W, strain mrt4, hits give low values 0.999

From PubChem BioAssay AID1159580 (chemical genetic matrix, 2015)
